Several values for one entry are separate records, joined by “and”; a condition that tells them apart may be missing. Identical values can stand only once. Inconclusive results are not listed. Activity calls are given as the source filed them. Rule for the calls: active = hit-call score of the fitted dose curve at least 0.9, where 1 is the maximum; inconclusive = response in the unintended direction; inactive = score below 0.9.
The compounds below were run against human AKT serine/threonine Kinase 1 (AKT1), AKT1 (gene 207) (UniProt P31749) (assay: NVS_ENZ_hAKT1: NovaScreen (NVS) Enzymatic Assay for human AKT serine/threonine Kinase 1 (AKT1) (AID 2283138)).
In short: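 Recombinant human AKT1 with a specific substrate, product separated by electrophoretic mobility shift, read after 1 h. Compounds at 25 uM in duplicate, then concentration-response up to 50 uM for hits; inhibition relative to DMSO.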

Chain of human AKT serine/threonine Kinase 1 (AKT1), AKT1 (gene 207) (P31749 whole entry, looked up): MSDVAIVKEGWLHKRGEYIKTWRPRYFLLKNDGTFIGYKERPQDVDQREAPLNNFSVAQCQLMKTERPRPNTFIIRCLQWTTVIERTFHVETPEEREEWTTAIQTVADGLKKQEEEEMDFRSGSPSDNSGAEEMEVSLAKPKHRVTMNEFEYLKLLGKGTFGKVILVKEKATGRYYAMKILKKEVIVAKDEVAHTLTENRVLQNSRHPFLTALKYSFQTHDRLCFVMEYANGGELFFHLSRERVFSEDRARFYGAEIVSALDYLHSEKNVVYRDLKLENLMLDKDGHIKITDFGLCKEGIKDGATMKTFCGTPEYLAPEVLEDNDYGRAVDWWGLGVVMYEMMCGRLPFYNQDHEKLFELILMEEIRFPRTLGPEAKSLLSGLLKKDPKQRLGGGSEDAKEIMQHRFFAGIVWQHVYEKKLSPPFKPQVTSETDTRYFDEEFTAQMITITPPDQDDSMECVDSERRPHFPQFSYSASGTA

Row | SMILES | outcome
1 | N#Cc1cc(Br)c(O)c(Br)c1 | inactive
2 | CCCCNC(=O)n1c(NC(=O)OC)nc2ccccc21 | inactive
3 | Oc1ccccc1-c1ccccc1 | inactive
4 | CCCCOC(=O)c1ccccc1C(=O)OCCCC | inactive

What follows are compounds tested against human Beta-secretase (BACE), BACE1 (gene 23621) (UniProt P56817) (assay: NVS_ENZ_hBACE: NovaScreen (NVS) Enzymatic Assay for human Beta-secretase (BACE) (AID 2283140);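 note: hits are inhibitors that reduce fluorescent substrate signal versus DMSO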).
In short: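 Cell-free assay of recombinant Sf9-expressed human BACE with fluorescent substrate, read by fluorescence intensity after 1 h. Primary screen in duplicate at 25 uM; actives then run in concentration series; loss of signal relative to DMSO.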

Chain of human Beta-secretase (BACE), BACE1 (gene 23621) (P56817 whole entry, looked up): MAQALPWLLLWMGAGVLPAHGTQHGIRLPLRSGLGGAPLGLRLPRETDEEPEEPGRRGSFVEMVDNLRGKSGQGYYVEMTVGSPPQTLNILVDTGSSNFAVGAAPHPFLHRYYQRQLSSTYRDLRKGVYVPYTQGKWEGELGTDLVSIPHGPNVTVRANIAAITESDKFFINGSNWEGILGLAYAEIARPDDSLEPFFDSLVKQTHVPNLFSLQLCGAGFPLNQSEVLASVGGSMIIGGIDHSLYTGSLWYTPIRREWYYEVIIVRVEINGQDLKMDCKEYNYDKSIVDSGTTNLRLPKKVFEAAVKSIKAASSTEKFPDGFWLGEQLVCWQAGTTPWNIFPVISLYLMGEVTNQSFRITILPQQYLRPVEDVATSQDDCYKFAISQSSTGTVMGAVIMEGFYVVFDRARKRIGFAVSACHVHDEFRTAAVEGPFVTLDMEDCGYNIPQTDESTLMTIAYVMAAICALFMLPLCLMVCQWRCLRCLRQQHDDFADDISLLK

Row | SMILES | AC50 | outcome
5 | COC(=O)C(C)Oc1ccc(Oc2ccc(Cl)cc2Cl)cc1 (stereo unspecified) | 5.69 µM (active) and 16.3 µM (active) and 5.37 µM (active) | 
6 | C#CCOS(=O)OC1CCCCC1Oc1ccc(C(C)(C)C)cc1 (stereo unspecified) | 14.8 µM (active) | 
7 | Cc1c(F)c(F)c(COC(=O)C2C(/C=C(\Cl)C(F)(F)F)C2(C)C)c(F)c1F (stereo unspecified) |  | inactive
8 | C=CCC1=C(C)C(OC(=O)C2C(C=C(C)C)C2(C)C)CC1=O (stereo unspecified) |  | inactive
9 | CCCCOC(=O)c1ccccc1C(=O)OCCCC |  | inactive
10 | CC(C)Oc1cc(-n2nc(C(C)(C)C)oc2=O)c(Cl)cc1Cl |  | inactive

What follows are compounds tested against human Aurora Kinase A - serine/threonine-protein Kinase 6 (AurA), AURKA (gene 6790) (UniProt O14965) (assay: NVS_ENZ_hAurA: NovaScreen (NVS) Enzymatic Assay for human Aurora Kinase A - serine/threonine-protein Kinase 6 (AurA) (AID 2283142)).
In short: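 Cell-free enzymatic assay with human Aurora A, 1 hour after dosing. Fluorescent substrate turnover detected after electrophoretic mobility shift separation of substrate and product. Screened at 25 uM, actives retested in concentration-response up to 50 uM.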

Chain of human Aurora Kinase A - serine/threonine-protein Kinase 6 (AurA), AURKA (gene 6790) (O14965 whole entry, looked up): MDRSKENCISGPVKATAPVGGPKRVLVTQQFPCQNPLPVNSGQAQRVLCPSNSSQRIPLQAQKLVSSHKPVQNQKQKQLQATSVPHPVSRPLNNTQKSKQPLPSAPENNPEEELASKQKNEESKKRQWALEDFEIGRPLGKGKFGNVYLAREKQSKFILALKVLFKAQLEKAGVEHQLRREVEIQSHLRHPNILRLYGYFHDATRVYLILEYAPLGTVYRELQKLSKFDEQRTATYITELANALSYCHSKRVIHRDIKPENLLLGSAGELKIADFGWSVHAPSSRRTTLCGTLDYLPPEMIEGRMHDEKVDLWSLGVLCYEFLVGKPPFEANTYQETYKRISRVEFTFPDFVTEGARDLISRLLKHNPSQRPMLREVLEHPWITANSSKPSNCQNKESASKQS

Row | SMILES | outcome
11 | N#Cc1cc(Br)c(O)c(Br)c1 | inactive
12 | CCCCNC(=O)n1c(NC(=O)OC)nc2ccccc21 | inactive
13 | Oc1ccccc1-c1ccccc1 | inactive
14 | Fc1ccc(Oc2ccnc3cc(Cl)cc(Cl)c23)cc1 | inactive

These compounds were tested against human Casein Kinase 2- alpha 2 beta 2 (CK2a2b2), CSNK2A1 (gene 1457) (UniProt P68400) (assay: NVS_ENZ_hCK2a2b2: NovaScreen (NVS) Enzymatic Assay for human Casein Kinase 2- alpha 2 beta 2 (CK2a2b2) (AID 2283147)).
Procedure: (§1) NVS_ENZ_hCK2a2b2 is a biochemical, single-readout assay that uses extracted gene-proteins in a cell-free assay. Measurements were taken 1 hour after chemical dosing in a 384-well plate.NVS_ENZ_hCK2a2b2 is one of one assay component(s) measured or calculated from the NVS_ENZ_hCK2a2b2 assay. It is designed to make measurements of enzyme activity, a form of enzyme reporter, as detected with fluorescence intensity signals by Fluorescence and electrophoretic mobility shift technology.Data from the assay component NVS_ENZ_hCK2a2b2 was analyzed into 1 assay endpoint. This assay endpoint, NVS_ENZ_hCK2a2b2, was analyzed in the positive analysis fitting direction relative to DMSO as the negative control and baseline of activity. Using a type of enzyme reporter, loss-of-signal activity can be used to understand changes in the enzymatic activity as they relate to the gene CSNK2A1. Furthermore, this assay endpoint can be referred to as a primary readout, because this assay has produced multiple assay endpoints where this one serves a enzymatic activity function. To generalize the intended target to other relatable targets, this assay endpoint is annotated to the kinase intended target family, where the subfamily is serine/threonine kinase.
(§2) Binding assays used specific radioligands (tritiated, iodinated) with non-radioactive competitive displacement ligands in agonist or antagonist protocols (as indicated) and various reference compounds and inhibitors to titrate specific binding to receptors and transporters. Most enzyme assays (CYPs, kinases, phosphatases, proteases, HDACs) used recombinant protein and specific substrates (fluorescence mostly, some colorimetric and radioactive) and inhibitors, followed by a biochemical separation of substrate and product. All assays for the biochemical HTS were initially run in duplicate at a single concentration (10 uM for CYP450 assays and 25 uM for all others). Assay-chemical combinations meeting a pre-defined threshold (e.g., 30% inhibition and other criteria defined below) were then run in singleton concentration-response format with maximum concentration of 20 uM for CYPs and 50 uM for all others. Each assay was run with positive and negative controls, and concurrent controls on every plate. The follow-up (secondary) screen tested active chemical-pairs in concentration series, as well as a few additional assays not tested in the primary screen, some selected negative inactives, and several cases re-run in the concentration series for confirmatory purposes.

Chain of human Casein Kinase 2- alpha 2 beta 2 (CK2a2b2), CSNK2A1 (gene 1457) (P68400 whole entry, looked up): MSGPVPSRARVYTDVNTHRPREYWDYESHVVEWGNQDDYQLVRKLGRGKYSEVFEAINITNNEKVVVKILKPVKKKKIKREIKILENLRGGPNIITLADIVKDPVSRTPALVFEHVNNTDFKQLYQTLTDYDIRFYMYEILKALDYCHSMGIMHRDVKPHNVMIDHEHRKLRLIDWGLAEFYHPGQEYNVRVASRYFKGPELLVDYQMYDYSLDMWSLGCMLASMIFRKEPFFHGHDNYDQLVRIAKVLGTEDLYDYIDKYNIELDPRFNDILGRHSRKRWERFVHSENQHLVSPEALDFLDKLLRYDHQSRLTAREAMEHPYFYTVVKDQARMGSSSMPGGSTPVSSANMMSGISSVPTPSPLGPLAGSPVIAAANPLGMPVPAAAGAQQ

Row | SMILES | AC50
15 | N#Cc1cc(Br)c(O)c(Br)c1 | 13 µM (active)
16 | Cc1cc(Cl)ccc1OCC(=O)O | 16.2 µM (active)
17 | O=C(O)COc1nc(Cl)c(Cl)cc1Cl | 13.9 µM (active)

Each compound was assayed against human Casein Kinase 1-delta (CK1D), CSNK1D (gene 1453) (UniProt P48730) (assay: NVS_ENZ_hCK1D: NovaScreen (NVS) Enzymatic Assay for human Casein Kinase 1-delta (CK1D) (AID 2283148)).
Procedure: as §1, with “NVS_ENZ_hCK1D” for “NVS_ENZ_hCK2a2b2”, “plate.NVS_ENZ_hCK1D” for “plate.NVS_ENZ_hCK2a2b2”, “NVS_ENZ_hCK1D,” for “NVS_ENZ_hCK2a2b2,”, “CSNK1D.” for “CSNK2A1.”
as §2

Chain of human Casein Kinase 1-delta (CK1D), CSNK1D (gene 1453) (P48730 whole entry, looked up): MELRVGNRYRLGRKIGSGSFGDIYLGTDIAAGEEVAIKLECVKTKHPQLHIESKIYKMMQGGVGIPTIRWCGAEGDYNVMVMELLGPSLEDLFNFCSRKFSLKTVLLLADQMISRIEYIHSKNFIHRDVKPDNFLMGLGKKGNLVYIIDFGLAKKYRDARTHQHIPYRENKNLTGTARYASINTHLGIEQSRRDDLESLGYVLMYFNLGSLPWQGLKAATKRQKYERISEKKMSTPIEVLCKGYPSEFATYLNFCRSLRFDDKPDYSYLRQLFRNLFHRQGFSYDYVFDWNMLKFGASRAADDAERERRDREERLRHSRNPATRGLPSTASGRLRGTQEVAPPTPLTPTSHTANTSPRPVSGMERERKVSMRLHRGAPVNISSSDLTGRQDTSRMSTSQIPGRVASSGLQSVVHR

Row | SMILES | outcome
18 | CCCCNC(=O)n1c(NC(=O)OC)nc2ccccc21 | inactive
19 | CCCCC(CC)COC(=O)c1ccccc1C(=O)OCC(CC)CCCC (stereo unspecified) | inactive
20 | CCNc1nc(Cl)nc(NCC)n1 | inactive
21 | CCNc1nc(Cl)nc(NC(C)C)n1 | inactive

Reference: PubChem BioAssay (EPA / NIEHS)
